From PubChem BioAssay AID651834 (Broad Institute, 2012) come the findings set out here.

The source made the active and inactive calls. How the calls were made is not given here.

Chain of Kelch-like ECH-associated protein 1 (Homo sapiens) (Q14145 whole entry, looked up): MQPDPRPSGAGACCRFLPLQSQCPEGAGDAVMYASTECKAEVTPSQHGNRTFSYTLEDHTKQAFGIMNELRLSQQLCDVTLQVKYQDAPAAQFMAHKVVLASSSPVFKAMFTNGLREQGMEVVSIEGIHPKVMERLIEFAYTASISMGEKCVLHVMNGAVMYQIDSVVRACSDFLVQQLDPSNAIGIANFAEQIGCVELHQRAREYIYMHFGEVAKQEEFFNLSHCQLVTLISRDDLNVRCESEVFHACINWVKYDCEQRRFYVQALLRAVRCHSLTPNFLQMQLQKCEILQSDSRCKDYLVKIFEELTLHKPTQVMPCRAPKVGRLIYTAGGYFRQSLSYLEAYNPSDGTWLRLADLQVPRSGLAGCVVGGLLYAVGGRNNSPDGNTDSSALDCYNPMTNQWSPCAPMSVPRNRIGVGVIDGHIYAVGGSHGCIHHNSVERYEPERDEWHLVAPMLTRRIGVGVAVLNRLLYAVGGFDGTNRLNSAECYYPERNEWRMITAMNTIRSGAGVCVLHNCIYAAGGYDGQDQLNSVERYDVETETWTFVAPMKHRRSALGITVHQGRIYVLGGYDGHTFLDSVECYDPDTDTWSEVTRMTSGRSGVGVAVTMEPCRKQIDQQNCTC

This assay addresses Kelch-like ECH-associated protein 1 (Homo sapiens) (UniProt Q14145). In words: Keap1-Nrf2 peptide binding inhibitors, dose response, biochemical, fluorescence polarization, dry powder, set 4 (AID 651834). As to conditions: plate reader; series mostly up to 100 µM.
For `O=C1c2ccccc2C(=O)N1CC1c2ccccc2CCN1C(=O)c1cccc(C(F)(F)F)c1` (stereo not given), the call was inactive.

As for `CS(=O)(=O)N1CCc2ccccc2C1CN1C(=O)c2ccccc2C1=O` (stereo not given), the result was inactive.

Consider `CCN(CC)C(=O)N1CCc2ccccc2C1CN1C(=O)c2ccccc2C1=O` (stereo not given), for which the compound was classed as inactive.

Regarding `O=C1c2ccccc2C(=O)N1CC1c2ccccc2CCN1S(=O)(=O)c1cccc2cccnc12` (stereo not given), the compound was classed as inactive.

`COc1cc(OC)cc(C(=O)N2CCc3ccccc3C2CN2C(=O)c3ccccc3C2=O)c1` (stereo not given): the result was inactive.

With `O=C1c2ccccc2C(=O)N1CC1c2ccccc2CCN1C(=O)COc1ccc(Cl)cc1Cl` (stereo not given), the outcome was inactive.

For the compound `O=C1c2ccccc2C(=O)N1CC1c2ccccc2CCN1C(=O)N1CCOCC1` (stereo not given), the outcome was inactive.

As for `COc1cc(/C=C/C(=O)N2CCC=CC2=O)cc(OC)c1OC`, the result was inactive.

Take `CC(=O)N1CCc2ccccc2C1CN1C(=O)c2ccccc2C1=O` (stereo not given): the outcome was inactive.

Take `O=C(CN1CCc2ccccc2C1CN1C(=O)c2ccccc2C1=O)c1c[nH]c2ccccc12` (stereo not given): the compound was called inactive.
